# SNCA expr inhib = SNCA gene expression inhibition; HEK-293 SNCA-luciferase knock-in, luminescence, 24 h; Potency, µM (titrated, usually from 57.2 µM), for the others: at the highest dose activity change, negative = inhibition, actives largely listed as inhibitors; actives 0.17% (n = 140,000);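 also: potency is read from the fitted curve at half-maximal effect; plate controls were DMSO cells for no effect and cell-free wells for full effect; nearly all actives have a fitted effect of over 45% in size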
# KDM5B inh = blocks human KDM5B histone demethylase activity. KDM5B demethylase, FDH-coupled NADH fluorescence (FDH is formaldehyde dehydrogenase). Potency, µM (titrated, usually from 57.7 µM), actives largely listed as inhibitors. actives 2.6% (n = 220,000). AID 1347165; also: potency is read from the fitted curve at half-maximal effect; 0% is about no effect; nearly all actives have a fitted effect of over 70% in size
#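 KDM5BΔAP (200 nM final) in 50 mM HEPES pH 7.5, 0.01% Tween-20 was preincubated 10 min at RT with compound over a concentration range. Substrate mix (H3K4me3 12.5 µM, α-KG 25 µM, Fe²⁺, ascorbate, NAD⁺, FDH) was added, and NADH fluorescence change over 30 min gave dose-response curves.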
# IP6K1 inh = blocks human inositol hexakisphosphate kinase 1; Q92551; actives 0.81% (n = 140,000); activity change, % (series mostly up to about 58 µM); IP6K1 kinase, ADP-Glo luminescence, 2 h; hits give low values; in the data active = activity change below about -25%; also: % is scaled to controls: 0 for no effect and ±100 for the full control effect
# Target sequence (Q92551 whole entry, looked up): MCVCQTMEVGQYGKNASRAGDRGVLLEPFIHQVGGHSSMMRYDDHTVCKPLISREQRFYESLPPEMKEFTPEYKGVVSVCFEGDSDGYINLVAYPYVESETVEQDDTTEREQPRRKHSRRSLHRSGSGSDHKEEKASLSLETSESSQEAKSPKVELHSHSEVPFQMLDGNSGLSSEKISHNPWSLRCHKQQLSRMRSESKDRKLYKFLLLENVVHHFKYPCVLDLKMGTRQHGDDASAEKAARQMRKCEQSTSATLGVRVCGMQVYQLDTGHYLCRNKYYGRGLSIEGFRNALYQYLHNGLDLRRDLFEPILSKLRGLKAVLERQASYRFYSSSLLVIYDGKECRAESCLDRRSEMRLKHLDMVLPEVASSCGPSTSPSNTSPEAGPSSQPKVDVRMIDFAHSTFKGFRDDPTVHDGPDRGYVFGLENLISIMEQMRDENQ
#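 ADP-Glo luminescence measures ADP made by human IP6K1 during a 2 h RT reaction with ATP/IP6 (mix at 1.3 mM/130 uM); top library doses 57.5 and 19.1 uM final.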
# SNCA viab count = cell viability loss counter-screen; HEK-293-SNCA-luc viability, GF-AFC fluorescence, 24 h; Potency, µM (doses to about 57.1 µM), for the others: at the highest dose activity change, negative = cytotoxicity, hits mostly cytotoxic; actives 0.12% (n = 150,000);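 also: potency is read from the fitted curve at half-maximal effect; 0% = DMSO-treated cells and -100% = medium-only wells without cells; nearly all actives have a fitted effect of over 30% in size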
#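 Cytotoxicity counterscreen: after 24 h compound treatment of genome-edited SNCA-luciferase HEK-293 cells, live-cell protease substrate GF-AFC read by fluorescence after 30 min; activity scaled between DMSO (0%) and medium-only (-100%), curves Hill-fitted.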
# Numbers without * were called inactive; i = inactive; ? = inconclusive; . = no result given; [ ] = dose if it differs, or a comment. The list is not random: actives were taken first. Their share in the collection is about 3%. Unless noted, calls follow the shape of the dose curve; as a rule, active = well fitted curve in the direction sought with a large enough effect; inconclusive = small, poorly fitted or top-dose-only effect, or another doubt; inactive = no such curve, though single readings can be large; an effect the other way counts as inactive or inconclusive.
SMILES,SNCA expr inhib,KDM5B inh,IP6K1 inh,SNCA viab count
CC(=O)N1CCCC2(C1)CN(C)c1ccc(C(=O)NCC(C)C)cc12 (stereo not given),3%[87.6 µM],32µM*,5,0%[87.6 µM]
O=C(c1ccc2[nH]ccc2c1)N1CCC2(CC1)N=C(c1ccc(Br)cc1)NO2,21%,i,-5,-1%
O=C1CCN(CC(O)Cc2ccccc2)c2ccccc2CN1CC1CC1 (stereo not given),.,.,-10,.
Cc1cc(C)c(CNC(=O)c2nc(-c3ccnn3C)cc3c2ccn3C(C)C)c(=O)[nH]1,13%[87.6 µM],32µM*,-11,2%[87.6 µM]
COc1ccc(N2C(=O)CSC23CCN(C(=O)c2ccccc2Br)CC3)cc1,4%,35µM*,9,7%
c1ccc(-c2ccnc(NCC(c3ccncc3)N3CCOCC3)n2)nc1 (stereo not given),-22%,i,27,-9%
CN(C)c1ccc(CN2C[C@@H](CN3CCCCC3)[C@@H](CO)C2)cn1,15%,28µM*,0,-4%
COc1ccc(C(=O)N2CCC(C(NC(=O)c3ccccc3C)C(=O)NC(C)C(C)C)CC2)cc1 (stereo not given),-22%,i,10,20µM*
CC(=O)Oc1cccc(O)c1,-47%[25.6 µM],.,35,-16%[23.9 µM]
CC(=O)Nc1cc(-c2cc(C(=O)NCc3cc(C)on3)c3c(c2)N(C)CCO3)ccn1,3%[87.6 µM],i,-22,-15%[87.6 µM]
COc1cc2c(cc1OC)C(C[C@H]1CN(C(=O)Nc3cccc(C(C)=O)c3)CC[C@H]1CC(=O)O)=NCC2,-18%,28µM*,5,3%
CC(C)c1nc(C#N)c(N2CCN(c3ccccc3)CC2)o1,.,i,.,.
O=C(NCc1ccc(C(F)(F)F)cc1)c1cc(Br)cn2ccnc12,11%,14µM*,-3,?
CN1Cc2cccn2CC1CNC(=O)Cc1cccc(F)c1 (stereo not given),17%,28µM*,-9,12%
COCCOCC(=O)N1CCC[C@H](n2c(=O)n(Cc3ccccc3)c3cccnc32)C1,13%,.,-4,8%
CCCN1CCN(C(=O)c2ccc3c(c2)n(CC)c(=O)c2ccnn23)CC1,13%,?,27,-3%
CCC(C)Nc1ncnc2c1CN(C1CCNCC1)C(=O)CN2C (stereo not given),8%,35µM*,1,0%
CN1Cc2ccc(N3CCOCC3)nc2C(C)(C(=O)NCc2ccccc2)C1 (stereo not given),-30%[87.6 µM],?,63,-4%[87.6 µM]
COc1ccc(CNC(=O)c2sccc2-c2ccccc2)cc1OC,.,i,.,.
CN(C)c1cccc(C(=O)N2CCC3(CC2)N=C(c2cccc(Br)c2)NO3)c1,2%,32µM*,-10,2%
Cn1c(CNC(=O)C2(C)CCCCC(=O)N2)nc2ccccc21 (stereo not given),0%,i,7,-10%
COc1ccc(-c2cc3nc4c(c(=O)n3[nH]2)CN(C(=O)CN(C)S(=O)(=O)c2cnc[nH]2)CC4)cc1,?,25µM*,-10,4%
COc1ccc(CN2CCNc3cc(Nc4ccccc4)ncc3C2)cn1,-6%[87.6 µM],32µM*,1,?
COc1ccc(NC(=O)CCC2CCN(S(=O)(=O)c3ccccc3C)CC2)c(OC)c1,-13%,.,-3,-8%
COc1ccc(-c2c(C)oc3cc(OCCN4CCC(C(N)=O)CC4)ccc3c2=O)cc1,.,i,.,.
SMILES,SNCA expr inhib,KDM5B inh,IP6K1 inh,SNCA viab count
Cn1ncc2c(C(=O)NC3CC3)cc(-c3cccnc3)nc21,10%[87.6 µM],89µM*,6,-1%[87.6 µM]
O=C(NCc1ccc2c(c1)OCO2)c1nc(-c2ccc(Cl)cc2)c2cnccn12,156%,28µM*,0,23%
O=C(O)C1CCc2nnc(C3CCCN(C(=O)c4ccc5c(c4)OC(F)(F)O5)C3)n21 (stereo not given),29%,i,13,5%
N#Cc1ccc(Cn2c(=O)c3c(ncn3C3CCCC3)n(Cc3ccccc3)c2=O)cc1,.,i,.,.
CN(Cc1nccs1)c1ccc(-c2nc(-c3ccccc3F)no2)cn1,24%,22µM*,-2,-3%
O=C(NC1CCN(c2cc(-c3ccc(F)cc3)[nH]n2)C1)c1c[nH]c2ccccc12 (stereo not given),?,14µM*,0,?
O=C(NC1CCN(c2cc(-c3cccs3)[nH]n2)C1)c1ccncc1 (stereo not given),0%,?,-3,-12%
O=C(c1nc(-c2cccc(C(F)(F)F)c2)c2ccccn12)N1CCN(c2ncccn2)CC1,-8%,25µM*,37,10%
CC1=C[C@@H](CN2CCN(CCO)CC2)[C@H](C(C)C)C[C@H]1Cc1nnc(Cc2c[nH]c3ccccc23)o1,?,i,-6,-29%
